From PubChem
Most compounds without a hit are left out; they make up all but 2.4% or so of the library.
D2 PAM-1 – potentiates the human D2 dopamine receptor allosterically; potentiation, % (test concentration not listed); P14416; 360,000 tested, 0.23% active; DiscoveRx D2 beta-arrestin cells, luminescence, 90 min; 100% = 57 uM dopamine signal; AID 624464; in the data active = potentiation above about 50%
Target sequence (P14416 whole entry, looked up): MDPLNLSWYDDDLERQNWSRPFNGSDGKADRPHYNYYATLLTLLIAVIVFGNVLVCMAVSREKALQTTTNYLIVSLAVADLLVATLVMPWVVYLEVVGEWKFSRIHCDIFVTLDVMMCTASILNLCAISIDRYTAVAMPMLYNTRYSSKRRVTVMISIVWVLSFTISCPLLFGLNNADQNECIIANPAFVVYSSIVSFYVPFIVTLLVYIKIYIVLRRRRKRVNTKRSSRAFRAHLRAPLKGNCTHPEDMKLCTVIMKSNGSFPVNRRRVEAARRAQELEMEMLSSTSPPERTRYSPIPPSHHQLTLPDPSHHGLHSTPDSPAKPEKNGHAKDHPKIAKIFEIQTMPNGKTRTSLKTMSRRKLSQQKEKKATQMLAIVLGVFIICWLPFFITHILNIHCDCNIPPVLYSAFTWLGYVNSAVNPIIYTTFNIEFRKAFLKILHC
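PathHunter D2 cells, attached overnight at 37 deg C, received compound in DMSO plus dopamine at EC20 (50 nM final) for 90 min at 37 deg C. Beta-arrestin recruitment was read as luminescence after 1 h with detection reagent at ambient temperature.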
D2 antag – antagonizes the human D2 dopamine receptor. 340,000 tested, 2% active. HEK293 TREx D2 cells, calcium flux, dopamine EC80. P14416. AID 485344. inhibition, % at 10 µM; in the data active = inhibition above about 30%; inactive = below that, where a call was filed; note: 0% is about no effect
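HEK293 T-REx D2 cells, tet-induced, calcium dye no-wash. Cpd pintool add, 180 s kinetic, then EC80 DA, 180 s kinetic. Ca flux read.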
D2 ag-1 – activates the human D2 dopamine receptor | P14416 | DiscoveRx PathHunter D2 beta-arrestin, luminescence, 90 min; 100% = 57 uM dopamine signal | activation, % (no concentration beside the values) | 360,000 tested, 0.084% active; in the data active = activation above about 40%
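DiscoveRx PathHunter D2 beta-arrestin cells (2,100/well) attached overnight, then compound-stimulated 90 min at 37 C in HBSS/10 mM HEPES/0.1% Tween-20 buffer; beta-galactosidase complementation read by luminescence after 1 h at ambient temperature. Dopamine 57 uM final (EC100) as control.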
D2 ag-2 – activates the human D2 dopamine receptor | P14416 | HEK293 T-REx D2 cells, calcium flux agonist mode | activation, % at 2 µM | 340,000 tested, 0.53% active | AID 485358;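 active = activation over 3 SD above normal in the single-dose calcium agonist read, cut at about 30% in these data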; note: 0% is about no effect
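Agonism is scored from calcium flux in a force-coupled, inducible HEK293 cell line expressing D2, read kinetically for 180 s after compound addition against dopamine controls.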
D2 PAM-2 – positive allosteric modulators of human D2 dopamine receptor; P14416; HEK293 T-REx D2, calcium flux, EC20 dopamine potentiation; potentiation, % at 10 µM; 340,000 tested, 0.34% active;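 active = potentiation over 3 SD above the plate norm, cut at about 30% in these data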; note: 0% is about no effect
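Tetracycline-induced HEK293 T-REx cells force-coupled to calcium signalling expressed D2; compounds were pin-added after a 10 s baseline, read kinetically 180 s, then an EC20 dopamine challenge followed with a further 180 s calcium read.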
* marks the source's active call; other numbers are inactive results; ? = inconclusive; nt = not tested or not shown.

SMILES | D2 PAM-1 | D2 antag | D2 ag-1 | D2 ag-2 | D2 PAM-2
O=c1c(Cl)nc2cc(Cl)ccc2n1CCNc1ncc(C(F)(F)F)cc1Cl | 18.0 | 0.8 | -2.4 | 0.1 | 46.6*
COc1cc(-c2onc3ccc(Br)cc23)cc(OC)c1OC | 58.7* | -7.5 | ? | -0.1 | -0.8
Cc1ccc(-c2cc3ncc(C(=O)c4cc([N+](=O)[O-])ccc4O)cn3n2)cc1 | nt | nt | nt | 3.4 | nt
COc1cccc(C(=O)N(c2ccc(OC)cc2OC)C2C=CS(=O)(=O)C2)c1 (stereo not drawn) | -6.9 | 30.5* | -2.3 | 0.0 | -6.1
Cc1ccc(-c2nnc(Nc3ccc(Br)cc3)c3ccccc23)cc1S(=O)(=O)NCc1nc2ccccc2[nH]1 | nt | nt | nt | nt | -5.8
Cc1cc(C)c(NC(=O)CSc2nc3ccccc3nc2N2CCCCC2)c(C)c1 | nt | nt | nt | -0.2 | -1.3
Cc1nc2nc(SCC(=O)NCCCN3CCCCCC3)nn2c(C)c1Cc1ccccc1 | -10.5 | -6.3 | -3.9 | -0.3 | 5.3
CN(CCN1CCc2ccccc2C1)Cc1nc(-c2ccc3c(c2)OCO3)no1 | -14.8 | 43.6* | 4.0 | 0.2 | -22.1
COc1ccc(OCC(O)CN2CCN(c3ccc(OC)cc3)CC2)cc1 (stereo not drawn) | -39.2 | -6.0 | -4.7 | 2.5 | 8.3
COc1ccccc1CNS(=O)(=O)c1ccc2c(c1)oc(=O)n2C | -0.1 | -2.4 | 1.6 | 1.4 | -6.1
COc1cccc(Cn2cnc3c(N)c(C)c(C)cc32)c1 | -0.8 | -7.9 | -1.7 | 1.9 | -1.9
Cc1ccc(NC(=S)N(CCN(C)C)C(C)c2cccnc2)c(C)c1 (stereo not drawn) | -6.5 | -4.8 | -2.0 | -0.8 | 32.3*
COc1cccc(CN2C(=O)N(c3ccc(C)cc3)C(=O)C2CC(=O)Nc2cc(OC)cc(OC)c2)c1 (stereo not drawn) | nt | nt | nt | 1.5 | 0.3
NC(=O)NNC1=Nc2cccc3cccc1c23 | -8.2 | -17.7 | -0.5 | 4.3 | 4.5
O=C(CSc1ccc2c(c1)OCCO2)Nc1cccnc1Cl | -2.5 | -8.7 | -6.7 | 0.2 | 8.6
COC(=O)C[C@H]1C[C@H]2c3cc(NC(=O)Nc4ccc(F)cc4)ccc3O[C@H]2[C@@H](CO)O1 | 3.9 | nt | -2.4 | nt | nt
CN(C)c1ccc(CNC(=O)c2ccc(Cn3c(SCc4ccccc4)nc4cccnc43)cc2)cc1 | nt | nt | nt | -0.5 | 1.7
Cc1ccc(S(=O)(=O)N2CCC(C(=O)OCC(=O)NCc3cccc(Cl)c3)CC2)cc1C | -4.2 | nt | 0.7 | nt | nt
COc1cc(S(=O)(=O)NC2CCSc3ccccc32)ccc1NC(C)=O (stereo not drawn) | -5.1 | 5.9 | -2.2 | -1.5 | 33.5*
O=[N+]([O-])c1cccc(-c2ccc(CN3CCCCC3)o2)c1 | -19.0 | 80.7* | -7.9 | 0.8 | -26.8
COc1ccc(CN2CCC(N(CCc3ccccc3)Cc3ccccc3)CC2)c(OC)c1 | -17.2 | 34.9* | -1.2 | -1.1 | -31.9
C=CCc1ccc(OCCCCN2CCC(C)CC2)c(OC)c1 | -6.8 | -11.6 | -0.8 | -0.4 | -23.9
COc1ccc(Cl)cc1NC(=O)c1cc(S(=O)(=O)N2CCCC2)cn1C | -4.2 | -8.0 | 1.7 | -0.4 | 7.1
O=C(O)c1cccnc1SCc1cccc(Cl)c1 | -29.0 | 44.6* | 0.9 | -1.2 | -22.0
CCN(Cc1ccccc1)Cc1ccc(OCc2ccccc2)cc1 | -68.2 | 31.1* | -3.7 | -1.8 | -7.9
SMILES | D2 PAM-1 | D2 antag | D2 ag-1 | D2 ag-2 | D2 PAM-2
COc1ccccc1-n1cnc2c(c1=O)c1nc3ccccc3nc1n2-c1ccc(C)cc1 | -14.0 | -24.0 | -3.8 | -1.6 | 32.7*
CCCOc1cc(N)ccc1C(=O)OCCN(CC)CC | -20.7 | -5.6 | -5.4 | -0.1 | 3.7
CCOC(=O)Cc1csc(NC(=O)c2cccc(OC)c2)n1 | 7.9 | 6.7 | -3.3 | 0.4 | 3.0
CCN1C(=O)[C@H]2[C@@H](c3ccc(-c4ccc(C(C)=O)cc4)c(OC)c3)N[C@@](Cc3ccccc3)(C(=O)OC)[C@H]2C1=O | -3.4 | 32.1* | 1.2 | 0.3 | 7.1
Cc1cc(C)nc(SCC(=O)N2CCC(C(N)=O)CC2)n1 | 3.2 | -13.6 | -5.0 | 1.0 | 30.3*
O=C(NCC1CCCO1)c1nnc(Cc2ccc(F)cc2)o1 (stereo not drawn) | -3.8 | 38.9* | -4.4 | 0.7 | -2.5
Cc1ccccc1-c1cc(C(=O)N/N=C/c2cccnc2)c2ccccc2n1 | -14.4 | 32.5* | -2.7 | 11.6 | -2.3
CC(C)[C@@H](COc1ccccc1)N1CCN(Cc2ccccc2)CCC1=O | 5.7 | -18.9 | 2.7 | -1.5 | 1.2
COCCCNC(=O)CNC(=O)c1nn(-c2ccc(OC)c(Cl)c2)c(=O)c2ccccc12 | -3.3 | 50.0* | 2.8 | 0.4 | -1.7
CCn1ccc2c(OCC(=O)Nc3ccc(OC)cc3OC)cccc2c1=O | nt | nt | nt | 0.5 | 3.7
Cc1cc(C(=O)NCCCn2ccnc2)sc1-c1ccccc1 | -15.3 | 47.3* | -1.5 | 0.4 | -29.2
CCCC(=O)Nc1ccc2oc(-c3cccnc3)nc2c1 | ? | 31.9* | -2.5 | -0.8 | 13.2
N#Cc1c2c(c(Nc3ccc(O)cc3)n3c1nc1ccccc13)CCC2 | 67.9* | 13.8 | ? | -0.9 | 16.9
CC(O)CNc1nc2c(c(=O)n(Cc3ccccc3)c(=O)n2C)n1C (stereo not drawn) | -7.0 | -19.4 | -4.3 | 0.5 | 14.5
CCCn1c(SCC(=O)NCc2ccco2)nnc1C(C)C | 1.2 | 46.5* | -2.3 | -0.4 | -6.8
COc1ccccc1NS(=O)(=O)c1ccc(NN=C2CCCC2)c([N+](=O)[O-])c1 | 15.1 | 34.4* | 0.3 | -0.8 | 2.7
COc1cccc(CN2CCC(Oc3ccc(C(=O)N4CCCCC4)cc3)CC2)c1 | -17.6 | -9.0 | -3.0 | 0.2 | -1.9
Cc1nc(C)c(-c2ccc(SCC(=O)Nc3ccc(Cl)c(Cl)c3)nn2)s1 | nt | nt | nt | 0.4 | 9.7
COc1ccc(Cl)cc1NC(=O)CN(C)C(=O)c1cc2c(s1)CCCC2 | 2.4 | 46.4* | 0.4 | 0.6 | -14.4
Fc1ccccc1/C=N/n1cc(-c2ccccc2)[nH]c1=S | -21.2 | 37.8* | -7.1 | 0.1 | 4.7
CC(C)Nc1ncnc2c1ncn2[C@H]1CN(Cc2cccs2)C[C@@H](CO)O1 | -0.7 | nt | -3.9 | nt | nt
CCOC(=O)c1cccc(Nc2ncnc3ccccc23)c1 | -7.2 | 13.8 | 1.4 | 0.6 | 34.1*
CCOC(=O)C(Cc1cc(C(C)=O)ccc1OCC)C(=O)OCC | -24.0 | 13.6 | -9.5 | 0.2 | -0.6
CN1C(=O)N(CC(=O)N2CCN(c3ncccn3)CC2)C(=O)C12CCCCC2 | -31.9 | 11.8 | -4.2 | -0.3 | -15.2
CCOc1ccc(NC(=O)c2c(C)oc3nc(C)nc(N4CCOCC4)c23)cc1 | nt | nt | nt | nt | 2.0
CC1CCN(CCc2nc3cc(NS(=O)(=O)c4ccccc4)ccc3n2C)CC1 | -46.5 | 30.3* | -5.2 | 0.6 | -21.9
